Reference: PubChem BioAssay
For part of these data: Measured potencies and affinities stand elsewhere. The list shows a part of the results. The source made the active and inactive calls.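 Rule for the calls, unless noted: active = compound raising the membrane signal above positive-control mean plus 3 SD in both repeats, and a primary screen hit; inactive = the rest.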

Legend:
[1] = tested on: TRPC4 beta (transient receptor potential cation channel C4), mouse; test: activators of mouse TRPC4 channel, confirmation, cell-based, Fluo4 calcium, HEK293 TRPC4beta/mu-opioid, duplicates, 10 µM (AID 2426;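 active = fluorescence ratio normalized to control raised more than 50% in primary screen plus both repeat runs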;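 note: percent rise of integrated ratio over buffer wells lacking compound which define 0%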); conditions: Fluo4 calcium fluorescence, at 10 µM; active compounds read high
[2] = tested on: transient receptor potential cation channel C4 beta (TRPC4), mouse; test: activators of mouse TRPC4 channel, confirmation, cell-based, second round, Fluo4, HEK293 TRPC4beta/mu-opioid, 1 µM (AID 2461;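 active = primary screen active and over 50% activation in each of two duplicate runs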;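 for activation: 0% = wells without test compound as baseline of integrated fluorescence ratio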); conditions: Fluo4 calcium fluorescence, at 1 µM; active compounds read high
[3] = tested on: TRPC4 (transient receptor potential cation channel C4 beta), mouse; test: positive allosteric modulators of mouse TRPC4, confirmation, cell-based, second round, Fluo-4, HEK293 TRPC4beta/mu-opioid, 1 µM (AID 2554;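 active = primary screen hit whose fluorescence ratio, in both repeats, exceeds the weak agonist control mean by 3 SD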); conditions: DAMGO EC20, Fluo-4 calcium flux, at 1 µM; active compounds read high
[4] = tested on: TRPC4 beta (transient receptor potential cation channel C4), mouse; test: positive allosteric modulators of mouse TRPC4, confirmation, cell-based, Fluo-4, HEK293 TRPC4beta/mu-opioid (AID 2555;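 active = primary screen hit whose calcium fluorescence ratio, in both repeats, exceeds the weak agonist control mean by 3 SD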); conditions: DAMGO EC20, Fluo-4 calcium flux, at 10 µM; active compounds read high
[5] = molecular target: Short transient receptor potential channel 4 (Mus musculus) (UniProt Q9QUQ5); test: inhibitors of mouse TRPC4 channel, confirmation, cell-based, Fluo4, HEK293 TRPC4beta/mu-opioid (AID 2636;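 active = calcium signal cut by more than 3 SD below the full-agonist control yet still positive, in both repeats and the earlier primary screen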); conditions: DAMGO, Fluo4 calcium flux, at 10 µM; active compounds read high
Chain of Short transient receptor potential channel 4 (Mus musculus) (Q9QUQ5 whole entry, looked up): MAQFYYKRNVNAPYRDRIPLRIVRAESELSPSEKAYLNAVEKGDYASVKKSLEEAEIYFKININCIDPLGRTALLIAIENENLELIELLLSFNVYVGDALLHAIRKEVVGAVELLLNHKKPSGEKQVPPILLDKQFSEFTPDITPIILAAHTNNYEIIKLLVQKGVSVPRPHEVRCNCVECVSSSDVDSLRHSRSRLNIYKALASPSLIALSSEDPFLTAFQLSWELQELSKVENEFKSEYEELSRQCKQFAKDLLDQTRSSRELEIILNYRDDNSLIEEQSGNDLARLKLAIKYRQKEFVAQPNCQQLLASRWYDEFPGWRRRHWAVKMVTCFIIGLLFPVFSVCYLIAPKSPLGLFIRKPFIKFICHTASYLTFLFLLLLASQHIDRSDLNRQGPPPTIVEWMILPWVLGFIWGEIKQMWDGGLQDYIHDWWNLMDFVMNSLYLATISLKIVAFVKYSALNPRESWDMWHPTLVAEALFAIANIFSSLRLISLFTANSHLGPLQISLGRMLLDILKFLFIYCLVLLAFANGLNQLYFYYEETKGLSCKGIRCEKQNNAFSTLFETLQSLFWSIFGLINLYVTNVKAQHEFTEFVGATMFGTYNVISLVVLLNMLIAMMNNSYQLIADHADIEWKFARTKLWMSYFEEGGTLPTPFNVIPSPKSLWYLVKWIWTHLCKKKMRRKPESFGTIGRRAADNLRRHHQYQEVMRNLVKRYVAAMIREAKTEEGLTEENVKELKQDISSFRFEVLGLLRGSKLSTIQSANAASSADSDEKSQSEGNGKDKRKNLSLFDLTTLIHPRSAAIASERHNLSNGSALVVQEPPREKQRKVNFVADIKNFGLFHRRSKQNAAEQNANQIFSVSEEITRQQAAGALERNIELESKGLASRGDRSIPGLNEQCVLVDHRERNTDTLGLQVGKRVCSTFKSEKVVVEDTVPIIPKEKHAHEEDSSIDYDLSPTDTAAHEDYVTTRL

[6] = molecular target: Short transient receptor potential channel 4 (Mus musculus) (UniProt Q9QUQ5); test: inhibitors of mouse TRPC4 channel, confirmation, cell-based, second round, Fluo4, HEK293 TRPC4beta/mu-opioid, 1 µM (AID 2637;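 active = calcium signal ratio cut to more than 3 SD under the fully stimulated control mean yet still positive, in both repeats and the primary screen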); conditions: Fluo4 calcium flux, DAMGO, at 1 µM; active compounds read high
[7] = molecular target: Short transient receptor potential channel 4 (Mus musculus) (UniProt Q9QUQ5); test: mouse TRPC4 channel inhibitors, dose response, cell-based, HEK293 TRPC4/mu-opioid, Fluo-4 calcium (AID 434942;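 active = primary screen inhibitor hit that blocks the TRPC4 channel at some tested dose, yielding a dose curve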)
[8] = molecular target: Short transient receptor potential channel 6 (Mus musculus) (UniProt Q61143); test: inhibition of mouse TRPC6 channel, confirmation, selectivity assay for TRPC4 inhibitor project, cell-based, HEK293, membrane potential dye, duplicate (AID 434948;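 active = active in primary screen and both duplicates, each dropping signal beyond three positive-control SD with fluorescence still positive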); conditions: HEK293 TRPC6, membrane potential dye fluorescence, at 10 µM, stimulated with maximal-effect acetylcholine; active compounds read high
Chain of Short transient receptor potential channel 6 (Mus musculus) (Q61143 whole entry, looked up): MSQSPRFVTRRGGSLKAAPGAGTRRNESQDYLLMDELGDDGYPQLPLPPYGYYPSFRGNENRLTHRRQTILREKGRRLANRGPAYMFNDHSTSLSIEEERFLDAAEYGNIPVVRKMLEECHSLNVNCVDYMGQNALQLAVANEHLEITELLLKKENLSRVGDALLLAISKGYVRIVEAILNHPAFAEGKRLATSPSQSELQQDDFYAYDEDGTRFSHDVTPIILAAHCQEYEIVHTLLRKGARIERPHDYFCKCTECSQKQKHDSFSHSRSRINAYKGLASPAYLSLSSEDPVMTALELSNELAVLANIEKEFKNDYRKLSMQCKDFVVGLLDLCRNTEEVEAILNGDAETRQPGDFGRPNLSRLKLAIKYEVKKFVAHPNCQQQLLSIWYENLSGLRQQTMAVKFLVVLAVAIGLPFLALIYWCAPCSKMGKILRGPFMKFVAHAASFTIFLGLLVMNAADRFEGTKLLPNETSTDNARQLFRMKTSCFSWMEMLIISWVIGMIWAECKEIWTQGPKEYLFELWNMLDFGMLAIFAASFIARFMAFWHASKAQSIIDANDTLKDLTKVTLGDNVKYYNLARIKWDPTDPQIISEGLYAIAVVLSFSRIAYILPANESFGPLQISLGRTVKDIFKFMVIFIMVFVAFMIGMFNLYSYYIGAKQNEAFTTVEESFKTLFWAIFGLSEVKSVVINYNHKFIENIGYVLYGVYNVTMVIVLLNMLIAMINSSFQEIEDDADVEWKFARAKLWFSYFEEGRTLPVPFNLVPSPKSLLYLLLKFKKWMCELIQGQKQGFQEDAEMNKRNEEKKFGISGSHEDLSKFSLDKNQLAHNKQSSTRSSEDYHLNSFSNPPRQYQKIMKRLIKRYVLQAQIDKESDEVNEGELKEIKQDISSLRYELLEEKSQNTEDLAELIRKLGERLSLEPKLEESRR

[9] = molecular target: Short transient receptor potential channel 6 (Mus musculus) (UniProt Q61143); test: activation of mouse TRPC6 channel, confirmation, selectivity assay for TRPC4 activator project, cell-based, HEK293, membrane potential dye, duplicate (AID 434950;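 active = membrane potential signal rise above negative control mean plus 3 SD in both duplicates, also active in the earlier TRPC4 screen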;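 for activation: 0% = buffer only wells and 100% = acetylcholine maximal-effect wells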); conditions: HEK293 TRPC6, membrane potential fluorescence, at 10 µM; active compounds read high
[10] = molecular target: Short transient receptor potential channel 6 (Mus musculus) (UniProt Q61143); test: TRPC6 potentiation by TRPC4 potentiator hits, confirmation, selectivity assay for TRPC4 potentiator project, HEK293 cells, membrane potential dye, duplicate (AID 434952); conditions: HEK293 TRPC6, membrane potential dye fluorescence, at 10 µM, maximal acetylcholine added after compound; active compounds read high
[11] = molecular target: Short transient receptor potential channel 4 (Mus musculus) (UniProt Q9QUQ5); test: calcium flux activators in TRPC4/5HT1a cells, counter-screen for TRPC4 activator project, cell-based, second counter screen, HEK293 TRPC4/5HT1a, Fluo-4 (AID 434977;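 active = calcium signal rise above buffer-control mean plus 5 SD in both duplicates, and also a hit in the primary screen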;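 note: plate controls were assay buffer for no effect and maximal serotonin response for full effect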); conditions: Fluo-4 calcium flux, at 10 µM; active compounds read high
[12] = calcium flux inhibitors in TRPC4/5HT1a cells, confirmation, counter-screen for TRPC4 inhibitor project, cell-based, second counter screen, HEK293 TRPC4/5HT1a, Fluo-4 (AID 434978;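 active = primary screen active whose calcium signal fell more than 3 SD beyond the full-serotonin control mean in both duplicate plates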;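 note: serotonin given first at submaximal then at maximal dose after compound preincubation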); conditions: Fluo-4 calcium flux, at 10 µM, serotonin added to trigger calcium flux; active compounds read high
[13] = tested on: TRPC4 (mouse), co-expressed with 5HT1a in HEK293; test: calcium flux potentiators in TRPC4/5HT1a cells, confirmation, counter-screen for TRPC4 potentiator project, cell-based, second counter screen, HEK293 TRPC4/5HT1a, Fluo-4 (AID 434979;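 active = signal rise over 3 SD above mean of control wells given weak agonist, in both repeats and first screen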); conditions: Fluo-4 calcium flux, at 10 µM, serotonin added at its EC20 dose; active compounds read high
[14] = calcium flux activation in mu-opioid HEK293 cells, confirmation, counter-screen for TRPC4 activator project, cell-based, HEK293 mu-opioid receptor line (AID 449723;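 active = hit in primary screen, with calcium signal over 5 SD above buffer well mean in both duplicates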;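 note: counter screen cells carry the mu-opioid receptor alone and lack TRPC4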); conditions: Fluo-4 calcium fluorescence, at 10 µM; active compounds read high
[15] = calcium flux enhancement in mu-opioid HEK293 cells, confirmation, counter-screen for TRPC4 allosteric potentiator project, cell-based, HEK293 mu-opioid receptor line (AID 449724;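 active = calcium signal rise more than 3 SD above the low-dose agonist control mean, in both duplicate plates and the primary screen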); conditions: Fluo-4 calcium flux, at 10 µM, compound added before EC20 DAMGO stimulus; active compounds read high
[16] = molecular target: Short transient receptor potential channel 4 (Mus musculus) (UniProt Q9QUQ5); test: mouse TRPC4 membrane potential modulation by TRPC6 hits, confirmation, selectivity assay for TRPC6 inhibitor project, cell-based, second specificity screen, HEK293 TRPC4/mu-opioid (AID 2776;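 active = compounds whose fluorescence signal differed from control wells by over 3 SD, either direction, in both duplicate plates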); conditions: HEK293 TRPC4/MOR, membrane potential dye fluorescence, at 10 µM, channel activated by saturating DAMGO dose; active compounds read high
[17] = tested on: transient receptor potential cation channel C4 (TRPC4), mouse; test: mouse TRPC4 modulation by TRPC6 hits, confirmation, selectivity assay for TRPC6 inhibitor project, cell-based, HEK293 TRPC4/mu-opioid, membrane potential dye (AID 2777;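 active = rise or fall in signal beyond 3 SD of buffer-only wells in both replicate plates, either sign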;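 note: integrated kinetic ratio of fluorescence range over baseline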); conditions: membrane potential fluorescence, at 10 µM
[18] = nonspecific membrane potential effects, parental HEK293, confirmation, counter-screen for TRPC6 inhibitor project, cell-based, second counter screen (AID 2779;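 active = membrane potential signal moving either way by over 3 SD of the maximum-effect control, in both duplicate plates, meaning non-specific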); conditions: parental HEK293 membrane potential dye fluorescence; at 10 µM; maximal acetylcholine challenge after compound addition
[19] = membrane potential modulation in parental HEK293, confirmation, counter-screen for TRPC6 inhibitor project, cell-based (AID 2780;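 active = membrane potential signal shifting up or down by more than 3 SD of buffer-only wells, on both duplicate plates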;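 note: plate controls were buffer EC0 wells for no effect and acetylcholine ECmax wells for full effect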); conditions: parental HEK293 membrane potential dye fluorescence; at 10 µM
[20] = molecular target: Short transient receptor potential channel 6 (Mus musculus) (UniProt Q61143); test: mouse TRPC6 channel inhibitors, confirmation, HEK293 cells, membrane potential dye, duplicate (AID 488960;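 active = fluorescence ratio falls more than 5 SD below the full-stimulation control mean, in both duplicate runs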;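 note: integrated fluorescence ratio of peak minus minimum over baseline after agonist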); conditions: ACh-evoked depolarization, at 10 µM; active compounds read high
[21] = molecular target: Short transient receptor potential channel 6 (Mus musculus) (UniProt Q61143); test: mouse TRPC6 channel activators, confirmation, HEK293 cells, membrane potential dye, duplicate (AID 488961;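 active = ratio signal rise beyond 5 SD above unstimulated control wells' mean, seen in both duplicate runs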); conditions: HEK293-TRPC6 membrane potential dye fluorescence, FDSS, at 10 µM; active compounds read high

CCCCc1cc(O)c(CCCC)c(O)c1
active: activation [1] 63% | potentiation [4] 14% | activation [11] 44.6% | activation [14] 34.5%
inactive: outcome [2] | outcome [3] | outcome [5] | outcome [6] | outcome [7] | outcome [8] | outcome [9] | outcome [10] | outcome [12] | outcome [13] | outcome [15]

CN(C)CCCOc1cccc(Cl)c1
active: activation [1] 71% | activation [2] 55% | potentiation [3] 32% | potentiation [4] 37% | activation [9] 51% | activation [11] 17.9% | potentiation [13] 28.7%
inactive: outcome [5] | outcome [6] | outcome [7] | outcome [8] | outcome [10] | outcome [12] | outcome [14] | outcome [15]

O=C(NNS(=O)(=O)c1ccc(Cl)cc1)C1CCN(Cc2ccccc2)CC1
inactive: outcome [16] | outcome [17] | outcome [21]
active: signal change vs control [18] -4% | membrane potential signal change [19] 0.15% | inhibition [20] 77.8%

Cc1cc(OCCNCCO)cc(C)c1Cl
active: activation [1] 122% | activation [2] 65% | potentiation [3] 20% | potentiation [4] 19% | activation [9] 37% | activation [11] 35.3% | potentiation [13] 24.3%
inactive: outcome [5] | outcome [6] | outcome [7] | outcome [8] | outcome [10] | outcome [12] | outcome [14] | outcome [15]

CCN(CC)CCn1c2ccc(Cl)cc2c2nc(C)sc21
active: inhibition [16] 57.5% | membrane potential signal change [19] -267% | inhibition [20] 49.7%
inactive: outcome [17] | outcome [18] | outcome [21]
